CendR NRP1 mod = modulators of CendR peptide binding to human neuropilin-1; O14786; FAM-RPARPAR peptide binding to NRP-1, fluorescence polarization; inhibition, % at 25 µM; actives 0.85% (n = 360,000); AID 602438;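 active = inhibition or corrected inhibition above about 18%, plus a signal ratio from 0.5 to 1.5, limit read from the data, passing the limit was not always enough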
SKN-1 block = blocks SKN-1 activity in C. elegans. AID 624304. inhibition, % at 21.8 µM. C. elegans VP596 Pgst-4::GFP/RFP ratio, acrylamide-induced, 24 h. actives 0.49% (n = 360,000);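 active = interference check ratio from 0.5 to 1.5 plus GFP to RFP signal ratio inhibition reaching or exceeding a fixed threshold, cut at about 30% in these data, passing the limit was not always enough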
MEKK2wt PB1 HTS = raises or lowers MEK5 binding to wildtype human MEKK2 PB1 domain; bead flow cytometry, Alexa488-MEK5 binding to MEKK2 WT; actives lie on both sides; binding response (% of control), % at 10 µM; actives 1.1% (n = 290,000); in the data active = binding response below about 67% or above about 130%
MEKK3 PB1 HTS = MEKK3-MEK5 PB1 interaction, increase or decrease. AID 1529. binding response (% of control), % at 10 µM. Q99759. actives 1.4% (n = 290,000). bead-based flow cytometry, Alexa488-MEK5 binding to MEKK3; actives lie on both sides; 0 = blocked by unlabeled MEK5, 100 = vehicle;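 active = binding response more than 3 SD above or below the average of its plate-row segment, actives on both sides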;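 note: Alexa488 bead fluorescence after subtracting the streptavidin-only scavenger bead signal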
Target sequence (Q99759 whole entry, looked up): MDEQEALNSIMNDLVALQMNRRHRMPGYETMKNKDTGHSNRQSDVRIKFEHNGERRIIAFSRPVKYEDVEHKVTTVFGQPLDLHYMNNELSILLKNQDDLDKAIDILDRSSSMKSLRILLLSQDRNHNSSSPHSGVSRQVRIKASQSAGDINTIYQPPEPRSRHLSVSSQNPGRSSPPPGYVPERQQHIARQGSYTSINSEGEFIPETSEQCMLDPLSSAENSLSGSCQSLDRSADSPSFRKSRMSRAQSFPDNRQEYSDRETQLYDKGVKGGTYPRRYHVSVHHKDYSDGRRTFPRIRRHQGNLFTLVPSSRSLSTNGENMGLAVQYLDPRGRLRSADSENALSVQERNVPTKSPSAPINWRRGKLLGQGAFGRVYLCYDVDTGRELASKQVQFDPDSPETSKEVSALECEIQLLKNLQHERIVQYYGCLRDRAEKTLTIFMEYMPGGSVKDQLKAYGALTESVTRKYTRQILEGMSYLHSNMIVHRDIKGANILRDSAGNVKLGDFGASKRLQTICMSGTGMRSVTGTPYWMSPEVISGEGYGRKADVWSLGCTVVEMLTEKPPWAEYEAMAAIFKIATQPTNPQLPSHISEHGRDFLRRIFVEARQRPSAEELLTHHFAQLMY
MEKK2 mut-MEK5 = signal of MEK5 binding to mutant human MEKK2 PB1 domain; bead flow cytometry, Alexa488-MEK5 binding to MEKK2 mutant; percent response, % at 10 µM; actives 0.35% (n = 290,000); in the data active = percent response above about 24%, passing the limit was not always enough
MEKK2wt confirm = raises or lowers MEK5 binding to wildtype human MEKK2, retest | actives 2.4% (n = 5,900) | bead flow cytometry, Alexa488-MEK5 binding to MEKK2 WT; actives lie on both sides | shares compounds with MEKK3 PB1 HTS | binding response (% of control), % at 10 µM; in the data active = binding response below about 16% or above about 210%; inactive = in between
MEKK2mut confirm = signal of MEK5 binding to mutant human MEKK2, retest; AID 1893; percent response, % at 10 µM; shares compounds with MEKK3 PB1 HTS; bead flow cytometry, Alexa488-MEK5 binding to MEKK2 mutant; actives 2% (n = 5,900); in the data active = percent response mostly above about 71%, no sharp cut-off; inactive = mostly below about 38%;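 note: higher means compound restores mutant binding toward wildtype level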
MEKK3-MEK5 inh = confirmation of inhibitors of MEK5 binding to human MEKK3; shares compounds with MEKK3 PB1 HTS; bead flow cytometry, Alexa488-MEK5 binding to MEKK3; active compounds read low; binding response (% of control), % at 10 µM; actives 1.8% (n = 5,900); AID 1894;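 active = binding response below 72% of control, or above a set upper limit, though filed actives all read lower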;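 note: lower values mean stronger disruption of MEK5 binding to MEKK3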
Each line names hits and unclear results; the compound was inactive in the other large screens (follow-up assays come after a bar, where shown); [ ] = remark or other dose. Shown are actives, neighbours in structure and some others; about 3.2% of the full set was active somewhere.

CCn1cc(C(=O)N2CCC3(CC2)OCCO3)c(=O)c2cc(S(=O)(=O)N3CCCC3)ccc21	none
C=CCN1C(=O)C2(C(C(=O)OCC)=C(N)Oc3ccccc32)c2c1c1ccccc1oc2=O (configuration not stated)	CendR NRP1 mod 44
CN1C(=O)/C(=C\c2ccc(N3CCCCC3)o2)C(=O)NC1=S	SKN-1 block 33
Clc1ccc(-c2nc3ccc(Cl)cn3c2CN2CCCCC2)cc1	none
CN1C(=O)/C(=C/c2ccc(Cl)s2)C(=O)NC1=S	none
COc1ccccc1C1C([N+](=O)[O-])=C(N)Oc2c1c(=O)oc1ccccc21 (configuration not stated)	none
COc1cc2cc(C(=O)N3CC(COS(C)(=O)=O)c4ccc(O)cc43)[nH]c2c(OC)c1OC (configuration not stated)	none (no result: MEKK2wt PB1 HTS, MEKK3 PB1 HTS, MEKK2 mut-MEK5)
CCOC(=O)[C@]12Cc3c(cc(OC)c(OC)c3OC)[C@H]1N(C1CCCCC1)C(=O)c1ccccc12	none (no result: MEKK2wt PB1 HTS, MEKK3 PB1 HTS, MEKK2 mut-MEK5)
COc1cccc(CC(=O)N(C)C2CCCN(Cc3ccccc3F)C2)c1 (configuration not stated)	none
O=C(O)CC1OCC=C2CN3CCC45C6=CC(=O)C(=O)C([N+](=O)[O-])=C6NC4C1C2CC35 (configuration not stated)	CendR NRP1 mod 25
O=C(c1cc(C(=O)NCc2ccc(Cl)cc2)c(=O)n(Cc2ccc(Cl)cc2)c1)c1cc(F)ccc1O	MEKK3 PB1 HTS 134 | MEKK2wt confirm inactive | MEKK2mut confirm inactive | MEKK3-MEK5 inh inactive
O=C(c1c[nH]c2ccc(S(=O)(=O)N3CCOCC3)cc2c1=O)N1CCC2(CC1)OCCO2	CendR NRP1 mod 28
Cn1c(O)c(/C=N/NC(=O)c2ccncc2)c(=O)[nH]c1=S	SKN-1 block 42
C#C[C@]1(O)CC[C@H]2[C@@H]3CCC4=Cc5nc6nc7ccccc7n6cc5C[C@]4(C)[C@H]3CC[C@@]21C	none (no result: MEKK2wt PB1 HTS, MEKK3 PB1 HTS, MEKK2 mut-MEK5)
CN1CC=C2C(C#N)=C(N)C(C#N)(C#N)C(c3ccncc3)C2C1 (configuration not stated)	SKN-1 block 40
Cc1nc2ccccc2c(=O)n1-c1c(Cl)cccc1Cl	none (no result: MEKK2wt PB1 HTS, MEKK3 PB1 HTS, MEKK2 mut-MEK5)
Clc1ccc(C2NCCc3[nH]cnc32)cc1 (configuration not stated)	MEKK2wt PB1 HTS 137, MEKK2 mut-MEK5 51 | MEKK2wt confirm inactive | MEKK2mut confirm inactive | MEKK3-MEK5 inh inactive
CCN(CC)c1ccc(CN2CC=C(c3ccc(F)cc3)CC2)cc1	CendR NRP1 mod 20
CNCC(O)c1cc(OCc2ccccc2)c(OCc2ccccc2)cc1F (configuration not stated)	MEKK2wt PB1 HTS 138 | MEKK2wt confirm inactive | MEKK2mut confirm inactive | MEKK3-MEK5 inh inactive
COC(=O)C(O)(c1ccc(N(C)C(=O)c2cccs2)cc1)C(F)(F)F (configuration not stated)	none
O=C1CC=C2C3CC4N(CCC45c4cc(O)c(O)cc4N1C25)CC3=CCBr (configuration not stated)	CendR NRP1 mod 26 (no result: MEKK2wt PB1 HTS, MEKK3 PB1 HTS, MEKK2 mut-MEK5)
Cc1ccc(C(=O)N[C@@H](C)CN2C3=NC[C@@H](Cc4ccccc4)N3C[C@H]2Cc2ccc(O)cc2)cc1Br	MEKK2wt PB1 HTS 248, MEKK2 mut-MEK5 103 (no result: CendR NRP1 mod, SKN-1 block) | MEKK2wt confirm inactive | MEKK2mut confirm inactive | MEKK3-MEK5 inh inactive
CC/C(=N\N1CCN(C)CC1)c1c(O)[nH]c(=O)[nH]c1=O	MEKK3 PB1 HTS 140 | MEKK2wt confirm inactive | MEKK2mut confirm inactive | MEKK3-MEK5 inh inactive
c1ccc(-c2[nH]c[n+](CC3CO3)c2-c2ccccc2)cc1 (configuration not stated)	MEKK2wt PB1 HTS 152 (no result: CendR NRP1 mod, SKN-1 block) | MEKK2wt confirm inactive | MEKK2mut confirm inactive | MEKK3-MEK5 inh inactive
COc1cc(N2CCOCC2)ccc1/C=C1\C(=O)NC(=O)N(Cc2ccc3c(c2)OCO3)C1=O	SKN-1 block 41
COC(=O)C1=C(c2cccc(OCc3ccccc3)c2)C[C@@H]2CC[C@H]1N2C(=O)NCCOc1ccccc1	none (no result: MEKK2wt PB1 HTS, MEKK3 PB1 HTS, MEKK2 mut-MEK5)
C=C1C(=O)O[C@@H]2C[C@@H](C)[C@@H]3C4OC4C(=O)[C@@]3(C)[C@@H](O)[C@H]12 (some centres not stated)	MEKK3 PB1 HTS 69[inhibitor] | MEKK2wt confirm inactive | MEKK2mut confirm inactive | MEKK3-MEK5 inh inactive
CC1=NN=C(c2ccc(N)cc2)c2cc3c(cc2C1)OCO3	none (no result: MEKK2wt PB1 HTS, MEKK3 PB1 HTS, MEKK2 mut-MEK5)
CC12C(C(=O)O)C1(c1ccccc1)C2C(=O)O (configuration not stated)	none (no result: MEKK2wt PB1 HTS, MEKK3 PB1 HTS, MEKK2 mut-MEK5)
O=c1cccc2n1CC1CNC[C@H]2C1	none (no result: MEKK2wt PB1 HTS, MEKK3 PB1 HTS, MEKK2 mut-MEK5)
CN(C)CCSC1c2ccccc2CSc2ccccc21 (configuration not stated)	none (no result: MEKK2wt PB1 HTS, MEKK3 PB1 HTS, MEKK2 mut-MEK5)
c1ccc(N2[C@@H]3CC[C@H]2c2ccccc2C3)cc1	none (no result: MEKK2wt PB1 HTS, MEKK3 PB1 HTS, MEKK2 mut-MEK5)
CC/C(=N\N1CCCCC1)c1c(O)[nH]c(=O)[nH]c1=O	none
c1ccc(OCC2CO2)cc1 (configuration not stated)	none (no result: MEKK2wt PB1 HTS, MEKK3 PB1 HTS, MEKK2 mut-MEK5)
COc1cc(C)c(CN2CCN(c3ccccc3)CC2)cc1C	CendR NRP1 mod 36
CC(CN(C)C1CCN(C)CC1)c1ccccc1 (configuration not stated)	none
CN1/C(=C\C=Nc2ccccc2)C(C)(C)c2ccccc21	MEKK2wt PB1 HTS 0.0[inhibitor] | MEKK2wt confirm inactive | MEKK2mut confirm inactive | MEKK3-MEK5 inh inactive
COc1cc(N2CCOCC2)ccc1/C=C1\C(=O)NC(=O)N(Cc2cccs2)C1=O	none
CCOC(=O)C1=C(N)Oc2c(c(=O)oc3ccccc23)C12C(=O)N(C)c1ccccc12 (configuration not stated)	none
CC1(C)N(O)C2CCCCC2N1O (configuration not stated)	none
Fc1cccc(C2NCCc3[nH]cnc32)c1 (configuration not stated)	none
CC12CCCCC1N(O)CN2O (configuration not stated)	CendR NRP1 mod 23
Clc1ccc(-c2nc3ccc(Cl)cn3c2CN2CCOCC2)cc1	CendR NRP1 mod 50
Cc1ccsc1/C=C1\C(=O)NC(=S)N(C)C1=O	SKN-1 block 40
Cc1ccc(C(=O)N[C@@H](C)CN2C3=NC[C@H](Cc4ccccc4)N3C[C@H]2Cc2ccc(O)cc2)cc1Br	MEKK2wt PB1 HTS 168, MEKK2 mut-MEK5 31 (no result: CendR NRP1 mod, SKN-1 block) | MEKK2wt confirm inactive | MEKK2mut confirm inactive | MEKK3-MEK5 inh inactive
